From PubChem BioAssay
FBW7 act – activators of human E3 ligase FBW7 | AlphaScreen FBW7–phospho-cyclin E peptide binding, activator screen | normalized activity (activation), % at 26.1 µM | 650,000 tested, 0.13% active | AID 1259310; in the data active = normalized activity above about 1.9%;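 note: purified mutant Fbw7 with reduced substrate affinity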
Target sequence (Q969H0 whole entry, looked up): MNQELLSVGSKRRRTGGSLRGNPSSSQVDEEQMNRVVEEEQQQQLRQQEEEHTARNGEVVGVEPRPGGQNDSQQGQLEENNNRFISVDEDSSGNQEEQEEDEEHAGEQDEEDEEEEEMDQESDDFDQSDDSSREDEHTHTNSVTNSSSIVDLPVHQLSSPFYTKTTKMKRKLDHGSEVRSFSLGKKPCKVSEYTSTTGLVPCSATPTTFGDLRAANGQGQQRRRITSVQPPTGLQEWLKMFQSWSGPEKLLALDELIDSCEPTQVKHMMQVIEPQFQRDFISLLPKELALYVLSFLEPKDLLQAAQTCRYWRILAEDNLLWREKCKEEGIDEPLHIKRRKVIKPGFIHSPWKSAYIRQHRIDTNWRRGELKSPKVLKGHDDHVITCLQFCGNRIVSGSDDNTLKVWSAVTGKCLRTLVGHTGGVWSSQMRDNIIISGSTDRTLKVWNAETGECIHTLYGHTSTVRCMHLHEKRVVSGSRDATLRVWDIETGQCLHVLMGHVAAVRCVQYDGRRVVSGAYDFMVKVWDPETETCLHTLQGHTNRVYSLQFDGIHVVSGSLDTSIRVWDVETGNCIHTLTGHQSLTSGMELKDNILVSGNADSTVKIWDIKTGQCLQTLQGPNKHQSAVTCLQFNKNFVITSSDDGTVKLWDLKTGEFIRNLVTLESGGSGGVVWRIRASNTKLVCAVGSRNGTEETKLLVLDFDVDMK
GPR151 ag – human GPR151 activation; 650,000 tested, 1% active; Q8TDV0; PathHunter beta-arrestin GPR151 cells, luminescence; activation, % at 11.2 µM; in the data active = activation above about 4.9%;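 note: 0% = median of compound wells and 100% = cells with positive control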
MITF primary – human MITF inhibition, primary screen; O75030; AlphaScreen MITF homodimerization, bead proximity signal; inhibition, % at 2.6 µM; 650,000 tested, 0.91% active; in the data active = inhibition above about 50%;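 note: 0% = vehicle wells with protein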
TEAD-YAP inh – TEAD-YAP interaction inhibition; HEK-TIYL cells, TEAD-Gal4/YAP UAS-luciferase luminescence; inhibition, % at 9.12 µM; 640,000 tested, 1.4% active; AID 1259422; in the data active = inhibition above about 32%;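 note: 0% = median of test compound wells and 100% = reference inhibitor wells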
MITF inh conf – confirmation of human MITF inhibitors. shares compounds with MITF primary. AlphaScreen MITF homodimerization, biotin/His-MITF beads. inhibition, % at 2.6 µM. 4,700 tested, 16% active. AID 1259372;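 active = inhibition above a cutoff derived from the DMSO control wells, cut at about 28% in these data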;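 note: 0% = MITF dimer wells with DMSO only; inhibitors lower the bead chemiluminescence by keeping MITF from dimerizing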
AlphaScreen DR – AlphaScreen optical interference, dose response counter-screen; shares compounds with MITF primary; IC50, µM; 480 tested, 6% active; AlphaScreen optical interference counterscreen, cell-free; AID 1259373; call rule not given here
AlphaScreen intf2 – AlphaScreen optical interference, counter-screen | shares compounds with MITF primary | LysRS AlphaScreen counterscreen, signal interference, triplicate | inhibition, % at 2.6 µM | 4,700 tested, 7.6% active | AID 1259376;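 active = inhibition above a cutoff derived from the DMSO control wells, cut at about 30% in these data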
* hit, by the source's call; / = no result given. An excerpt weighted towards active compounds, which were near 3.4% of everything screened.

SMILES	FBW7 act	GPR151 ag	MITF primary	TEAD-YAP inh	MITF inh conf	AlphaScreen intf2	others
O=C(CC(NCc1ccccn1)C(=O)O)Nc1ccccc1Cl (stereo not given)	0	0	104*	-2	89*	100*
Cc1cc2c(c(=O)[nH]1)C(=O)O/C2=C\c1ccc(C)o1	-1	-1	55*	-1	70*	7	AlphaScreen DR=>6.9
CCc1cccc(OCC(O)CNCc2cccnc2)c1 (stereo not given)	0	1	76*	3	-14	18
O=C(Nc1ccc(O)c(-c2nc3ccccc3s2)c1)c1ccccc1Oc1ccccc1	0	1	-7	-1	/	/
O=C(O)C1CC(O)CN1S(=O)(=O)c1ccc(Cl)c(Cl)c1 (stereo not given)	0	-1	65*	10	-6	-10
C[C@H]1C(=O)N2CCN(C(=O)NC3CCCCC3)C[C@@H]2C(=O)N1C	0	-1	78*	8	74*	-9	AlphaScreen DR=>6.5
COC(=O)c1ccccc1NC(=O)CN(C)S(=O)(=O)c1ccc(Br)cc1	0	-2	9	-3	/	/
CCOC(=O)C1(CCc2ccccc2)CCN(C(=O)CCn2cnnn2)CC1	0	2	61*	-23	-1	8
COc1ccc(/C=C/C(=O)NCc2ccccn2)cc1	0	0	-10	-22	/	/
c1ccc(C(CN2CCOCC2)c2ccccc2)cc1	0	-1	57*	-8	-9	2
Cc1ccc(OCCOCCN2CCN(C)CC2)c([N+](=O)[O-])c1	0	0	87*	-7	18	26
COc1cc(CN(C)CCN(C)C)cc(OC)c1O	0	1	55*	3	-3	-4
COC(=O)c1cc(NC(=O)CCS(=O)(=O)c2ccc(OC)cc2)cc(C(=O)OC)c1	0	1	5	4	/	/
O=[N+]([O-])c1ccccc1S(=O)(=O)N1CCN(Cc2ccccc2Br)CC1	0	0	65*	6	0	17
CCOC(=O)c1sc(NC(=O)CSc2nnc(CNC(=O)c3cccs3)n2-c2cccc(C)c2C)c(C(=O)OCC)c1C	0	-1	8	7	/	/
COc1ccc(CC(=O)NNc2nc3ccccc3s2)cc1OC	0	2	-3	-15	/	/
CCOC(=O)c1c(CN2CCCCC2C)n(-c2ccccc2)c2cc(Br)c(O)cc12 (stereo not given)	0	1	1	6	/	/
OCCN1CCN(c2cc(-c3ccccc3F)nc(-c3ccccc3)n2)CC1	0	1	53*	7	16	13
OCn1nc(Cc2ccccc2)oc1=S	0	-1	14	0	/	/
CN(Cc1ccccc1)Cc1ccccn1	0	1	54*	-4	2	3
COc1ccc(CN2CCN(C3CCC(c4ccccc4)CC3)CC2)c(OC)c1 (stereo not given)	0	-2	58*	-1	16	19
COc1cc(/C=C2\C(=O)N(c3ccc(C(=O)OC(C)C)cc3)N=C2C)ccc1O	0	-1	2	-14	/	/
COCCOCC(O)CN1CCN(c2ccc(C)cc2)CC1 (stereo not given)	0	1	52*	-7	4	1
CCOC(=O)N1CCC(N(CCN(C)C)C(=S)Nc2cccc(CC)c2)CC1	0	0	-8	-8	/	/
CCOC(=O)N1CCN(c2nc(C)nc3sc(C)c(C)c23)CC1	0	0	10	12	/	/
SMILES	FBW7 act	GPR151 ag	MITF primary	TEAD-YAP inh	MITF inh conf	AlphaScreen intf2	others
CCN1CCN(CC(=O)n2c(C)c(C)c3ccccc32)CC1	0	-1	74*	-1	-2	-4
CNC(=O)COC(=O)CCOc1ccc(OC)cc1	0	1	-9	5	/	/
CS(=O)(=O)Nc1ccc(C(=O)Nc2ccccc2C(=O)NCCc2ccccc2)cc1	0	0	1	-24	/	/
O=S(=O)(c1ccc(F)cc1)N1CCC(O)(c2cccnc2)CC1	0	-1	72*	-1	12	17
CCOc1ccccc1NS(=O)(=O)c1ccc(OC)c(C)c1	1	-1	17	4	/	/
O=[N+]([O-])c1ccc(N2CCN(S(=O)(=O)c3ccccc3)CC2)cc1NC1CC1	0	-1	71*	4	7	10
Cc1ccnc(NC(=O)COc2ccc(Cl)c(C)c2)c1	0	-1	5	-31	/	/
CCOC(=O)c1ccc(NC(=O)CC2S/C(=N/N=C3\CSC(=O)N3)NC2=O)cc1 (stereo not given)	-2	-1	25	6	/	/
CC(=O)Nc1ccc(NC(=S)NC(=O)c2cccc(Cl)c2)cc1	0	2	1	-23	/	/
COc1cccc(C(=O)N2CCN(Cc3ccc(OC)c(OC)c3)CC2)c1	0	1	61*	3	-2	-4
CC(C)C(=O)Nc1ccc(-c2csc(N)n2)cc1	0	2	-17	-19	/	/
Ic1ccc(Nc2nc3nonc3nc2N2CCCCC2)cc1	0	1	12	4	/	/
Cn1cccc1CN1CCN(C2CCCC2)CC1	0	4	70*	-12	11	25
COc1ccc(Br)cc1/C=N/NC(=O)CSc1ncccn1	0	-2	19	-2	/	/
C=CCc1cc(C)ccc1OCC(O)Cn1c(C)nc2ccccc21 (stereo not given)	0	0	10	47*	/	/
O=C(CSc1ncnc2sc3c(c12)CCC3)Nc1ccc2[nH]c(=O)[nH]c2c1	0	1	-7	-3	/	/
O=C(NCc1ccccc1)/C(=C\c1ccc(Cl)cc1)NC(=O)c1ccco1	1	-1	-18	3	/	/
Cc1ccc2c(c1)c(=O)c1ccccc1n2CC(=O)Nc1ccc(F)cc1F	0	-1	77*	-1	4	5
O=C(c1ccncc1)N1CCN(Cc2cccc(Cl)c2)CC1	0	-1	73*	-1	9	17
Cc1ccccc1C(=O)Nc1ccc2c(c1)C(=O)NCCO2	0	0	51*	-4	-5	-5
CCCCCN(CCCCC)CC(=O)Nc1cc(C)nc2ccccc12	0	1	74*	-1	-2	3
CC(=O)Nc1ccc(C(=O)Nc2ccc(F)cc2F)cc1	0	-1	-1	-16	/	/
O=[N+]([O-])c1ccc2nc(CCCc3nc4ccc([N+](=O)[O-])cc4[nH]3)[nH]c2c1	0	-1	5	13	/	/
Cc1ccc(COc2c(Br)cc(/C=c3/sc4nc5ccccc5n4c3=O)cc2Br)cc1	0	0	-13	-24	/	/
CCS(=O)(=O)N1CCN(Cc2cccnc2)CC1	0	-1	78*	0	11	12
COc1ccc(-n2nc3c(c2NC(=O)c2ccccc2OC)CS(=O)(=O)C3)cc1	0	-2	-14	-9	/	/
Cc1c(C#N)c(O)n(C)c(=O)c1N=Nc1ccc(C(=O)O)cc1	0	-1	-6	-7	/	/
CNC(=O)c1nnc(-c2ccccc2)o1	0	-1	78*	-6	-4	-10
CC1=C(C(=O)Nc2ccc(Cl)cc2)C(c2ccc(N(C)C)cc2)NC(=O)N1 (stereo not given)	0	1	-4	5	/	/
